# Results published in PubChem BioAssay (NCI).
# The panel holds about 79,000 compounds, 15% with a hit somewhere; the sample as a whole holds those more often. Unmarked numbers belong to inactive results. Active and inactive are the calls of the source. No stated cut-off is given here; in the data, active means growth inhibition above about 70%; inactive means the rest.
# Legend:
# [1] = NCI Yeast Anticancer Drug Screen. Data for the rad50 strain (AID 155);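 further: 0% = growth of vehicle-only cultures of the same strain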; conditions: S. cerevisiae rad50 strain growth inhibition; at 50.0 µM; active compounds read high
# Summary of the method: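 Cells are treated with compound, grown, and their growth is then scored against vehicle-only cultures of the same repair-deficient yeast strain.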
# [2] = NCI Yeast Anticancer Drug Screen. Data for the mec2-1 strain (AID 157); conditions: S. cerevisiae mec2-1 strain, at 50.0 µM, active compounds read high
# Summary of the method: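 Compounds were applied to mec2-1 yeast cells. Their growth was then compared with that of vehicle-treated cultures to give growth inhibition.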
# [3] = NCI Yeast Anticancer Drug Screen. Data for the sgs1 mgt1 strain (AID 161);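 further: 0% = growth of cultures given vehicle only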; conditions: S. cerevisiae sgs1 mgt1 strain, at 50.0 µM, active compounds read high
# Summary of the method: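 Yeast cells carrying a defined DNA-repair defect were exposed to test compounds. Growth inhibition was measured relative to vehicle-treated controls.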
# [4] = NCI Yeast Anticancer Drug Screen. Data for the cln2 rad14 strain (AID 165);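 further: 0% = growth equal to vehicle treated cultures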; conditions: S. cerevisiae cln2 rad14 strain, at 50.0 µM, active compounds read high
# Summary of the method: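 Strain: cln2 rad14 yeast, altered in cell cycle control and DNA damage repair. Read-out: growth inhibition vs vehicle.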
# [5] = NCI Yeast Anticancer Drug Screen. Data for the bub3 strain (AID 167); conditions: S. cerevisiae bub3 mutant strain, at 50.0 µM, active compounds read high
# Summary of the method: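 Part of a panel of yeast mutants defective in DNA damage repair or cell cycle regulation. Each strain is grown with compound, and inhibition is calculated relative to solvent-treated cultures.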
SMILES,growth inhibition [1],growth inhibition [2],growth inhibition [3],growth inhibition [4],growth inhibition [5]
C(=NCCN1CCOCC1)=NC1CCCCC1,-22.4%,-3.25%,-10.9%,-21.1%,-58.1%
O=[N+]([O-])c1ccc(P(=O)(O)O)cc1,-7.5%,-27.7%,0.3%,-22.4%,2.85%
Nc1nnc(N)n1N,15.8%,-21.2%,-8.15%,-20.3%,1.5%
CCOC(=O)COc1cc(Cl)c(S(=O)(=O)F)cc1Cl,98.8% (active),92.3% (active),97.3% (active),93.1% (active),98.3% (active)
Nc1ccc(C(=O)O)cc1[As](O)O,-15.1%,-4.05%,5.95%,-6.4%,0.6%
CN(C)C(=S)Oc1cc(Cl)c(S(=O)(=O)F)cc1Cl,99.5% (active),98.8% (active),99.2% (active),95.8% (active),99.2% (active)
CCCCOP(=O)(CSCC)OCCCC,-6.2%,0.1%,-16.6%,16.2%,14.9%
Nc1nnnn1CCO,-4.7%,-13%,-17%,6.4%,-13.1%
COc1ccc(/C=C(/C)[N+](=O)[O-])cc1OC,99.3% (active),99.7% (active),99.3% (active),97.2% (active),99.7% (active)
C[As](C)(=S)[As](C)(C)=S,77.3% (active),50.1%,65.2%,27.6%,66.7%
NNC(=O)CCC(N)C(=O)O (stereo not given),-20.3%,-18.4%,-35.3%,-11.8%,-17.4%
OC1CCN(C2(c3ccccc3)CCCCC2)CC1,-13.9%,1.45%,-1.85%,-4.25%,-6.1%
CCCCCCCCCCCC(=O)[O][Pb]([CH2]CCC)([CH2]CCC)[O]C(=O)CCCCCCCCCCC,23.5%,4.05%,13.2%,-3.15%,6.45%
COc1cccc(C2CC(=O)c3cccn32)c1 (stereo not given),11.3%,1.65%,-4.7%,21.3%,-5.25%
Nc1ccc2ncccc2c1 (tested in a mixture with another compound),39.2%,97.5% (active),45.5%,56.4%,46.5%
COc1cc2c(c3oc4cccc(O)c4c(=O)c13)[C@@H]1C=CO[C@@H]1O2,-11.6%,-15.2%,-7.05%,26.1%,-8.7%
CC(C)CC(C)OC(=O)Cc1ccccc1 (stereo not given),39%,14.5%,31.1%,-6.9%,7.8%
NC1(C(=O)O)CCCC1,-21.1%,-21.9%,-15.2%,-63.8%,-1.5%
COc1ccc(C(=O)O[C@H]2CC[C@@]3(C)[C@@H]4CC[C@H]5[C@]6(O)C[C@H](O)[C@@]7(O)[C@@H](CN8C[C@@H](C)CC[C@H]8[C@@]7(C)O)[C@]6(O)C[C@@]53OC24O)cc1OC,-16.7%,-32%,-28.9%,6.4%,-28.8%
CCOP(=O)(OCC)Oc1ccc(S(C)=O)cc1 (stereo not given),-1.95%,-14.8%,-1%,-10.2%,8.75%
CCN(CC)c1cccc(OC(=O)NC)c1,0.55%,-0.25%,-4.6%,-15.8%,3.5%
COC(=O)C1=CO[C@@H](C)[C@@H]2CN3CCc4c([nH]c5cc(OC)ccc45)[C@@H]3C[C@H]12,-0.2%,-28.9%,-11.1%,-2.9%,-27%
CC/C=C/C1(C(C)C)C(=O)NC(=O)NC1=O (tested in a mixture with another compound),14.9%,0.35%,5.15%,-27.4%,0.3%
C=CCC1(O)CCC2C3CCC4=CC(=O)CCC4=C3C=CC21CC (stereo not given),26.9%,-7.35%,20.4%,19.9%,21.5%
